Here are results for 40 compounds from PubChem BioAssay (NCI).

This is part of a sample that, as a whole, favours compounds with a hit. Of some 83,000 tested, about 20% had one in any assay.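 Note: values are percent growth. 100 is the growth of untreated cells, values between 100 and 0 indicate rising inhibition; between -100 and 0 indicates cell death.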 A number with no mark means an inactive call. The source made the active and inactive calls.

This assay relates to MDA-MB-468 breast. As to the kind of experiment: NCI-60 one-dose screen, 48 h (100 = growth as untreated, 0 = no growth, -100 = all killed). To be noted: 10 µM unless noted. The procedure:
Growth inhibition of the MDA-MB-468 human Breast tumor cell line is measured as a screen for anti-cancer activity. Cells are grown in 96 well plates and exposed to the test compound for 48 hours. Compounds are tested at a single concentration, which is 10^-5 M for most compounds. The reported endpoint is percent growth (GI% or GIPRCNT), where numbers from 0 - 100% represent growth inhibition, and numbers from -100% - 0 represent cell death. For example, a value of 40 represents 60% growth inhibition. A value of 0 means no net growth occurred over the course of the experiment. A value of -40 indicates 40% of cells at the beginning of the experiment died by the end of the experiment. A value of -100 means all cells are dead at the end of the experiment.
NCI-60 Human Tumor Cell Lines Screen was performed using the standard one-dose NCI protocol, which is described in more detail at https://dtp.cancer.gov/discovery_development/nci-60/default.htm.
Compounds with GIPRCNT values below 10 were considered active. Activity score was based on GIPRCNT using the following formula: […]
Score is 0 for GIPRCNT values of 100 or above, 50 for GIPRCNT values of 0, and 100 for GIPRCNT values of -100.
For `CC(=O)c1c(C)[nH]c(-c2nc3ccc(N4CCN(C)CC4)cc3[nH]2)c1-c1ccc2c(c1)OCCO2`, the growth is 12.6%. For `CC1(C)N=C(N)N=C(N)N1c1cccc(CCc2ccccc2)c1` the value was 16.6%; for `COc1cc2nc(-c3ccc(C(F)(F)F)cc3)cc(OCCCNCC3CCCO3)c2cc1OC` (stereo not given), 14.2%; for `COc1cc(CCC[P+](c2ccccc2)(c2ccccc2)c2ccccc2)c(OC)c(OC)c1OC`, 30.3%. In the case of `CO[C@H](C(=O)[C@@H](O)[C@@H](C)O)[C@@H]1Cc2cc3cc(O[C@H]4C[C@@H](O[C@H]5C[C@@H](O)[C@H](O)C(C)O5)[C@H](O)C(C)(O)O4)cc(O)c3c(O)c2C(=O)[C@H]1O[C@H]1C[C@@H](O[C@H]2C[C@@H](O[C@H]3C[C@@H](OC)[C@H](O)C(C)O3)[C@@H](O)C(C)O2)[C@H](O)C(C)O1` (stereo not given in full), the growth was 14%. The result for `COc1ccc(-n2c(=O)n(-c3ccc(-c4nc5ccc(F)cc5s4)cc3)c(=O)c3cccnc32)cc1` reads 121%; that for `COc1ccc2c(c1)nc(N)c1c3cc(OC)c(OC)cc3cn21`, 2.7% (active); that for `CCc1cccc(NC(=O)CNc2cc(S(=O)(=O)N(C)C)cc(C)c2C)c1`, 87.3%.

As for `Nc1cc(-c2c[nH]c3ccc(Cl)cc23)nc2cc(-c3c[nH]c4ccc(Cl)cc34)nn12`, the growth is 68.2%. For `CCOCCOCCOCCOCCOCCOCCOCCOCCOCCO` (tested in a mixture with another compound) the value was -13.5% (active); for `CC(=O)OCC1CCC(COC(C)=O)CC1` (stereo not given), 110%. The result for `COc1ccc(NC(=O)Nc2ccc(-c3ccc(OC)c(OC)c3)nc2C)cc1` reads 83%; that for `CC(=O)O[C@@H]1[C@@H](OC(C)=O)[C@H](OC(C)=O)CO[C@H]1Nc1cccc2ccccc12`, 104%; that for `Nc1nc(N)c2[nH]cnc2n1`, 69.9%. The result for `CCOc1ccc(Nc2nc(-c3ccc4c(c3)NC(=O)CO4)cs2)cc1` reads 17.8%; that for `CCOC(=O)/C(C#N)=C/c1cccc(C)c1`, 90.9%.

With `CCN(CC)CCCCCCCNc1c2ccc(Cl)cc2nc2ccc(OC)cc12`, the growth was -86.6% (active). Consider `N#Cc1c(-c2ccc(C(F)(F)F)cc2)cc(N2CC(O)C2)n2c1nc1ccccc12`, for which the growth was 67.1%.

Turning to `O=C1CSC(c2ccccc2)N1c1ccccc1` (stereo not given), the growth was 90.6%. The result for `C=CCn1c(SCC(=O)Nc2cccc(C(=O)/C=C/c3ccccc3)c2)nc2ccccc2c1=O` reads 78.9%. For `Cc1ccc(-c2nc3ccc(Cl)cn3c2NC2CCCCC2)o1` the value was 78.2%; for `C/C(=C(/c1ccccc1)c1ccc(OCC(O)CNCCN2CCOCC2)cc1)c1ccccc1` (stereo not given), 53.1%; for `CCN(CC)CCOc1ccc(C(=C(C)c2ccc(OC)cc2)c2ccc(OCCN(CC)CC)cc2)cc1`, -70.1% (active).

Turning to `COc1ccccc1OCC(=O)N1CCCCCC1`, the growth was 97.1%. For `COC1=CC(c2ccc[nH]2)=N/C1=C\c1[nH]c(C)c(C(=O)OCCn2cc(CCC[C@@H]3Cc4cc(O)ccc4C4CC[C@]5(C)[C@@H](O)CC[C@H]5C43)nn2)c1C` (stereo not given in full), the growth is 78%. For `CC(C)(C)CC(C)(C)NC(=O)Nc1ncccc1OCc1ccccc1` the value was 96%; for `Cc1ccc(NC(=O)Nc2nc3ccccc3s2)cc1NC(=O)Nc1nc2ccccc2s1`, 96%; for `N#C/C(=C\c1ccc(Cl)cc1Cl)C(=O)Nc1ncc(Cc2ccc(Cl)c(Cl)c2)s1`, 88.6%. With `C=CCNC(=O)Cc1c(-c2ccc(OC)cc2)oc2c(OC)c3c(c(OC)c12)OCO3`, the growth was 94.9%. The result for `Cn1cc(-c2nnc(N)nc2-c2c[nH]c3ccc(F)cc23)c2cc(F)ccc21` reads -15.1% (active). The result for `COc1cc(OC)c(/C=C/C(=O)c2ccc(Nc3ncnc4ccccc34)cc2)c(OC)c1` reads -34.8% (active); that for `CCCCCCCCn1ccc2cc(NC(=O)Cn3cc(CN4CCN(CC)CC4)nn3)ccc21`, 62.1%; that for `CCCSc1nc(Nc2ccc(/C(C)=N\NC(N)=S)cc2)c(C#N)c(-c2ccc(OC)cc2)n1`, 93.1%.

As for `C=C1C(=O)O[C@H]2[C@H]1CC/C(COC(=O)NCc1ccc(Cn3c(=O)sn(-c4ccc(C#N)cc4)c3=O)cc1)=C\CC[C@@]1(C)O[C@@H]21`, the growth is 7.72% (active). For `CC(C)[C@@]12C[C@@H](OC(=O)COC(=O)c3ccccc3)[C@@](C)(O1)[C@@H]1CC[C@@H](C)[C@H]1[C@@H]2OC(=O)/C=C/c1ccccc1` the value was 85.4%. The result for `O=C1C=CC2(NN=C(c3ccccc3)N2c2ccccc2)c2cccc(O)c21` (stereo not given) reads 36.2%; that for `Cc1cc(NC(=O)C2c3ccccc3C(=O)N(CC(C)C)C2c2cccs2)no1` (stereo not given), -56.6% (active). The result for `CC(C)(C)c1ccc(S(=O)(=O)Oc2ccc3c4c(c(=O)oc3c2)CCCCC4)cc1` reads 23.9%; that for `CS(=O)(=O)c1ccc(Cl)c([N+](=O)[O-])c1`, 103%. As for `CN1CCN(CCC(=O)Nc2cccc(-n3cc(-c4ccncc4)c(-c4ccc(Cl)c(O)c4)n3)c2)CC1`, the growth is 12.7%.
